The structures appear in SMILES notation. “And” between values parts separate entries of the source, which are not always exact repeats. Equal entries are not always repeated. Screen size: about 410,000 compounds; about 18,000 (4.4%) were called active. Not shown: some 7% with an inconclusive outcome. Rule as the data show it: active = activity change below about -60%; inconclusive = no clear call, values can overlap the other calls; inactive = above about -39%. The entries come from a sample that favours actives as a whole.
% is scaled to controls: 0 for no effect and ±100 for the full control effect.

A short description of the test: qHTS Assay for inhibitors of the human cytomegalovirus (HCMV). The following applies: HFF cells, HCMV-luciferase reporter, 72 h; at 57.5 µM; hits give low values. In short, it runs like this: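 Steps: HFFs plated, 16 h 37C; compounds added; HCMV-luciferase added to MOI 1 PFU/cell; 72 h 37C; OneGlo reagent, 5 min room temperature; luminescence read, normalized to controls.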
A general note: Quantitative high-throughput screening tests each substance at several concentrations.
On to `CSc1ccc(CCNC(=O)c2cc(C)nc3c2c(C)nn3-c2cccc(F)c2)cc1`, for which the activity change, negative = inhibition is 30.7% (inactive). As to `COc1ccc(-c2csc(NC3OC(=O)c4ccccc43)n2)cc1` (stereo not drawn), the activity change, negative = inhibition is -107% (active).

As for `COC(=O)CN1C(=S)N(c2ccccc2)C(=O)C1CC(=O)Nc1ccc(Cl)cc1` (stereo not drawn), the activity change, negative = inhibition was -4.58% (inactive). For `COc1cc(C2c3cc4c(cc3C(O)C3COC(=O)C23)OCO4)cc(OC)c1OC` (stereo not drawn), the activity change, negative = inhibition is -89.9% (active).

As to `COc1cc(OC)c(C(=O)NC2CC(C)(C)NC(C)(C)C2)cc1OC`, the activity change, negative = inhibition is 37.1% (inactive). For the compound `Cc1c(NC(=O)C(C)(C)C)cccc1-c1nc2ccccc2s1`, the activity change, negative = inhibition was 39.5% (inactive). Turning to `Cc1cc(NC(=O)c2ccc(-c3ccc(Cl)cc3)o2)cc(-c2nc3ncccc3o2)c1O`, the activity change, negative = inhibition is 5.53% (inactive).

As for `COc1ccc(OC)c(NC(=O)CSc2nc3ccccc3nc2N2CCCCC2)c1`, the activity change, negative = inhibition is 19.8% (inactive). Turning to `O=C(O)c1c(CNCc2cccc(F)c2)c2ccccc2n1Cc1ccccc1`, the activity change, negative = inhibition was 8.63% (inactive).

In the case of `COc1ccc(NC(=O)CN(C)C(=O)c2cc(C3CC3)nn2-c2ccccc2)cc1`, the activity change, negative = inhibition is -100% (active). The value for `COc1ccc(-c2nc3sc(CCNC(=O)C(C)(C)C)c(C)n3n2)cc1` was -21.2% (inactive).

Consider `Cc1ccc(C)c(S(=O)(=O)N(C)c2ccc(OC(=O)C3CCN(C(=O)c4ccc(F)cc4)CC3)cc2)c1`, for which the activity change, negative = inhibition is -83.9% (active). On to `Cc1ccc(C(=O)Nc2ccccc2F)cc1S(=O)(=O)N1CCOCC1`, for which the activity change, negative = inhibition was 31.5% (inactive).

For the compound `COc1cc(CNC(=O)c2cc3n(n2)CCCN(Cc2cccc(F)c2)C3=O)cc(OC)c1OC`, the activity change, negative = inhibition is -12.3% (inactive). With `O=C(CNS(=O)(=O)c1ccc2ccccc2c1)Nc1ccc(F)c(F)c1F`, the activity change, negative = inhibition was 0% (inactive).

As for `O=C(CSc1oc(-c2ccco2)nc1S(=O)(=O)c1ccc(Cl)cc1)c1ccccc1`, the activity change, negative = inhibition is -0.0708% (inactive).

As to `O=C(CN1C(=O)c2ccccc2S1(=O)=O)N1CCc2ccccc21`, the activity change, negative = inhibition is -93.9% (active). The value for `NC(=O)C1CCN(C(=O)c2ccc(F)c(S(=O)(=O)N3CCOCC3)c2)CC1` was -6.8% (inactive); that for `CCc1cccc(NC(=O)COC(=O)C2CCN(c3ccc(C(F)(F)F)cn3)CC2)c1` was -14.3% (inactive). Regarding `NS(=O)(=O)c1ccc(CNC(=O)c2cnccn2)cc1`, the activity change, negative = inhibition was 8.17% (inactive).

For the compound `Cc1ccc(CNC(=O)CCNS(=O)(=O)c2ccc3c(c2)oc(=O)n3C)cc1`, the activity change, negative = inhibition is -1.91% (inactive). Regarding `CC(C)NC(=O)c1ccccc1S(=O)c1ccccc1C#N` (stereo not drawn), the activity change, negative = inhibition was -72.2% (active). Turning to `Cc1cccc(N=C2NC(=O)/C(=C/c3cn(C)c4ccccc34)S2)c1`, the activity change, negative = inhibition was -80% (active).

Consider `CC(NCc1nc2ccccc2n1C)C12CC3CC(CC(C3)C1)C2` (stereo not drawn), for which the activity change, negative = inhibition is -65.6% (active). Regarding `COC(=O)[C@]12CCCCC=C1N(Cc1cccc3ccccc13)C(=O)[C@H](CC(=O)N1CCOCC1)C2`, the activity change, negative = inhibition is 12.2% (inactive). For the compound `CCC(=O)c1ccc(OCC(O)CN2C(=O)NC(C)(C)C2=O)cc1` (stereo not drawn), the activity change, negative = inhibition was -18.3% (inactive).

In the case of `Cn1ccc(=Nc2ccc(NC(=O)c3ccc(N=c4ccn(C)c5ccc([N+](=O)[O-])cc45)cc3)cc2)cc1`, the activity change, negative = inhibition was -96.1% (active). In the case of `Cc1cccc(N(CC(O)CN(C)C)S(=O)(=O)c2ccccc2)c1` (stereo not drawn), the activity change, negative = inhibition was -26.4% (inactive). Consider `Cc1nnc(N/N=C/c2ccccn2)[nH]c1=O`, for which the activity change, negative = inhibition was -97.8% (active). With `CCC(=O)c1ccc(OCC(=O)N2CCN(CC(=O)Nc3ccc(C)cc3)CC2)cc1`, the activity change, negative = inhibition is 6.75% (inactive). The value for `Cc1ccc2sc(N(Cc3cccnc3)C(=O)C3COc4ccccc4O3)nc2c1C` (stereo not drawn) was 0% (inactive). For the compound `Cn1c(=O)c(C(=O)O)nn(-c2ccccc2)c1=O`, the activity change, negative = inhibition is -0.182% (inactive).

As to `Cc1ccc2c(=O)cc(C(=O)Nc3sc4c(c3C(=O)NCc3cccnc3)CCCC4)oc2c1`, the activity change, negative = inhibition is -0.307% (inactive). For the compound `COc1ccc(CNC(=O)CS(=O)Cc2nc(-c3cccc(C)c3)oc2C)cc1` (stereo not drawn), the activity change, negative = inhibition is -7.8% (inactive).

On to `Cc1cccc(-c2nc(SCC(=O)Nc3cc(C)on3)c3c(=O)n(C)c(=O)n(C)c3n2)c1`, for which the activity change, negative = inhibition was -3.8% (inactive). Consider `O=C(COC(=O)c1ncc(Cl)c(Cl)c1Cl)NCc1ccccc1`, for which the activity change, negative = inhibition is 11.2% (inactive). Then `CC1=NN(C(=O)CCc2ccccc2O)C(O)(C(F)(F)F)C1` (stereo not drawn), with -66% (active). Then `CCn1c(SCC(=O)NC2CCCC2)nnc1-c1ccoc1C`, with -17.9% (inactive); and `CCn1c(SCC(=O)N/N=C/c2ccccc2OCC(=O)O)nnc1-c1ccc(C(C)(C)C)cc1`, with 0% (inactive). Take `Cc1cc2nc(-c3ccc(NC(=O)c4cc5ccccc5o4)cc3)oc2cc1C`: the activity change, negative = inhibition was 98.1% (inactive). In the case of `Cn1nc(-c2ccccc2)c2cc([N+](=O)[O-])ccc21`, the activity change, negative = inhibition was -91.8% (active). Take `O=c1c(=O)n(Cc2c(F)cccc2Cl)ccn1Cc1ccccc1`: the activity change, negative = inhibition is -4.43% (inactive). As to `O=C(Nc1ccc(C(=O)OCc2cc(=O)n3nc(C4CC4)sc3n2)cc1)c1ccc(F)cc1`, the activity change, negative = inhibition is 7.95% (inactive). Then `CCn1c2ccccc2c2cc(CN3CCN(Cc4cccc(Cl)c4)CC3)ccc21`, with -0.564% (inactive); and `CC1CN(C(=O)c2ccc3c(c2)OCO3)OC(c2ccccc2)O1` (stereo not drawn), with 26.2% (inactive); and `Cc1nc2ccccc2c2oc(C(=O)NCCCN3CCC(C)CC3)cc12`, with 52.7% (inactive).

Take `COc1ccc(-n2c(C)nc3c(cnn3-c3ccc(F)cc3)c2=O)cc1`: the activity change, negative = inhibition was -33.7% (inactive). As for `Cc1ccc(Cl)cc1N1CCN(C(=O)c2cccn3c(=O)c4cc(Cl)ccc4nc23)CC1`, the activity change, negative = inhibition is -4.38% (inactive). Turning to `Cc1ccc(NC(=O)Nc2nnc(-c3ccncc3)s2)cc1`, the activity change, negative = inhibition was -99.3% (active). Then `CC1CCN(CCCNC(=O)CN2C(=O)CSc3ccc(S(=O)(=O)N4CCCCC4)cc32)CC1`, with 16.9% (inactive) and -5.47% (inactive); and `O=C(Cn1nnc(-c2ccccc2)n1)NC(=O)NC1CCCC1`, with 11.9% (inactive); and `CC1(c2nnc(Cc3ccccc3)o2)CC(c2ccccc2F)=NO1` (stereo not drawn), with 4.15% (inactive). With `Cc1ccccc1CCNC(=O)C1CCN(c2nc3ccccc3nc2C(F)(F)F)CC1`, the activity change, negative = inhibition is -6.7% (inactive).

`COC(=O)[C@@]1(Cc2ccc(F)cc2)[C@H]2c3cc(C(=O)N4CCCC4)n(C[C@H](O)CO)c3C[C@H]2CN1C(=O)c1ccccc1`: the activity change, negative = inhibition is 5.98% (inactive).

On to `COCCCn1c(C(=O)NC2CCCCC2)cc2c(=O)n3cccc(C)c3nc21`, for which the activity change, negative = inhibition was 1.95% (inactive).

With `Cc1ccc(C)c(N2CCN(C(=O)CN3C(=O)COc4ccc(S(=O)(=O)N5CCCCCC5)cc43)CC2)c1`, the activity change, negative = inhibition is -10.9% (inactive). Regarding `Cc1ccc(S(=O)(=O)N(C)C)cc1NC(=O)c1ccc(-n2cncn2)c([N+](=O)[O-])c1`, the activity change, negative = inhibition is -7.42% (inactive). With `CCOc1ccccc1C(=O)Nc1ccc2c(c1)N(C)C(=O)c1ccccc1S2`, the activity change, negative = inhibition is 5.48% (inactive). Then `CCC(=O)N1c2ccccc2CC1C(=O)N1CCN(c2ccccc2F)CC1` (stereo not drawn), with 3.71% (inactive). In the case of `CCOC(=O)c1c(C)[nH]c(CCC(=O)NCCCN2CCN(c3cccc(Cl)c3)CC2)c1C`, the activity change, negative = inhibition was -37.8% (inactive). Turning to `Cc1cc2oc(C(=O)N(Cc3ccc(Cl)cc3)Cc3ccco3)c(C)c2cc1Cl`, the activity change, negative = inhibition is -14.8% (inactive). Then `COc1ccc(-c2noc(CSc3nnc(-c4ccccc4)n3-c3ccc(F)cc3)n2)c(OC)c1`, with -21.4% (inactive).

Consider `Cc1scc(C(=O)NNC(=S)NCc2ccccc2)c1C`, for which the activity change, negative = inhibition is -63.5% (active). With `CCOC(=O)C1=NOC(Cn2cc(C(C)=O)c(=O)[nH]c2=O)C1` (stereo not drawn), the activity change, negative = inhibition is 10% (inactive). With `CCOC(=O)c1cc2c(=O)n3ccccc3nc2n(CC2CCCO2)c1=NC(=O)c1ccccc1Br` (stereo not drawn), the activity change, negative = inhibition is 24.4% (inactive). In the case of `O=C(CC1Oc2ccc(Cl)cc2NC1=O)NCc1ccccc1` (stereo not drawn), the activity change, negative = inhibition is -7.24% (inactive). In the case of `O=C(O)CN1c2cccc3cccc(c23)S1(=O)=O`, the activity change, negative = inhibition is 24.9% (inactive). Then `O=C(c1ccc2c(c1)OCO2)N1CCNc2ccccc2C1`, with -3.54% (inactive); and `Nc1[nH]c(C(=O)c2ccccc2)c(-c2ccc(Br)cc2)c1C(=O)NC1CC1`, with -20.4% (inactive); and `COc1ccc(C(C)(C)C)cc1NC(=O)CN(C)C1=NS(=O)(=O)c2ccccc21`, with 6.84% (inactive). With `CCCn1c(N)c(C(=O)CSc2nnc(Cc3cccs3)n2C2CC2)c(=O)[nH]c1=O`, the activity change, negative = inhibition was -9.71% (inactive). Turning to `CCN1CCN(c2nc(Nc3cc(OC)ccc3OC)nc(Nc3cc(OC)ccc3OC)n2)CC1`, the activity change, negative = inhibition was -64.4% (active). As for `C/C(=N/NS(=O)(=O)c1ccccc1)c1ccc(NC(=O)C(F)(F)F)cc1`, the activity change, negative = inhibition was 0.908% (inactive). For `CCCc1c(C(=O)Nc2ccc(F)cc2)cnn1-c1ccccc1`, the activity change, negative = inhibition was 64.5% (inactive). As for `CC1(C)CC(=O)c2cc(OCC(=O)NCC3CCCO3)ccc2O1` (stereo not drawn), the activity change, negative = inhibition is 55.1% (inactive). Then `CN1CCC(N(C)C(=O)c2ccc(Cl)c(S(=O)(=O)Nc3ccc(Cl)cc3)c2)CC1`, with -3.23% (inactive); and `O=C(Nc1ccc(-c2csc(Nc3cccc(C(F)(F)F)c3)n2)cc1)c1cccc(C(F)(F)F)c1`, with -66.8% (active).

For the compound `Cc1cc(C)cc(OCC(=O)Nc2nc(-c3ccc(F)cc3)ns2)c1`, the activity change, negative = inhibition was 150% (inactive). As for `CCCNC(=O)C1CCC(Cn2c(=O)c3sccc3n(Cc3ccccc3F)c2=O)CC1` (stereo not drawn), the activity change, negative = inhibition was 1.25% (inactive).

As to `CCOc1ccc(-c2n[nH]c3c2C(c2ccccc2OC)N(c2ccc(Br)cc2)C3=O)cc1` (stereo not drawn), the activity change, negative = inhibition is 21.3% (inactive). Consider `COc1cccc(N2CCN(CC(=O)Nc3ccnn3C3CCCC3)CC2)c1`, for which the activity change, negative = inhibition is -60.5% (active). With `CCOC(=O)C1CCN(C(=O)CSc2c3c(nc4ccc(Cl)cc24)CCCC3)CC1`, the activity change, negative = inhibition was 92.3% (inactive). Take `CCOc1ccccc1CN1CCN(C2CCC2)CC1CCO` (stereo not drawn): the activity change, negative = inhibition was -93.5% (active).

In the case of `O=C(NCCc1ccc(Cl)cc1)c1ccc2c(c1)N(Cc1ccc(F)cc1)C(=O)CS2`, the activity change, negative = inhibition was 2.62% (inactive).

Regarding `COc1ccccc1N1CCN(c2ncnc3onc(-c4ccc(F)cc4)c23)CC1`, the activity change, negative = inhibition was -11.8% (inactive). The value for `COc1ccccc1C(c1nnnn1C(C)(C)C)N1CCN(Cc2ccccc2)CC1` (stereo not drawn) was -19.3% (inactive); that for `COc1ccc(S(=O)(=O)N2CCN(CC(=O)NCC3(N4CCOCC4)CCCCC3)CC2)cc1` was -36.1% (inactive); that for `O=C(c1ccc2c(c1)N(Cc1ccc(F)cc1)C(=O)c1ccccc1S2(=O)=O)N1CCN(c2ccccn2)CC1` was -76.7% (active) and -91.8% (active).

For the origin of these results see PubChem BioAssay AID1259415 (National Center for Advancing Translational Sciences (NCATS), 2018).
